Bioassay records from PubChem.
Sampled rows, rich in hits. Any-hit rate of the full collection: about 4.8%.
hgDAF12 agonist: hgDAF-12 agonism, primary luciferase screen | AID 687014 | HEK293 GAL4-hgDAF12 UAS-luciferase reporter, agonist luminescence; normalized to butyrate control | activation, % at 6.8 µM | 370,000 compounds, 1.8% hits;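 active means activation above a cutoff set at the mean of all screened compounds plus 3 SD, cut at about 10% in these data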;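 further: 0% = DMSO wells and 100% = sodium butyrate wells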
DAX1 inh-1: inhibits human nuclear receptor DAX1; P51843; HEK293 Gal4-DAX1 luciferase reporter, luminescence; inhibition, % at 6.75 µM; 340,000 compounds, 0.99% hits; AID 504766;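 active means inhibition above the mean over all tested compounds plus 3 SD, cut at about 4.2% in these data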;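 further: 0% = DAX1-transfected cells with DMSO and 100% = empty-vector control cells with DMSO; inhibition shows as a rise in luminescence from relieved DAX1 repression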
Target sequence (P51843 207-470 limits assumed): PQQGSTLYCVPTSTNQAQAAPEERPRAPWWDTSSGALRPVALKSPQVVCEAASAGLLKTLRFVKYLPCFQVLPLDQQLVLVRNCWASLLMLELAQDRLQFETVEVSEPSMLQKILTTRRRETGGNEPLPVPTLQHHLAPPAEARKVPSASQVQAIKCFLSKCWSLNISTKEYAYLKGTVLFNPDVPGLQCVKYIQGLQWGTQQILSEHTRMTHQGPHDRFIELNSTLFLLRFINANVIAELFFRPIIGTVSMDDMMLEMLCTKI
hcDAF-12 act: activators of H. contortus DAF-12 nuclear receptor. 370,000 compounds, 1.4% hits. activation, % at 6.8 µM. HEK293 hcDAF-12 lit1-tk-luc reporter, luminescence; 0% DMSO, 100% Δ7-dafachronic acid. AID 652067;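 active means activation above the mean of all tested compounds plus 3 SD, cut at about 5.5% in these data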;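 further: 100% = response to 3 µM Δ7-dafachronic acid high control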
SMARCA2 act: activators of SMARCA2 function; activation, % at 9.1 µM; MG213 cells, MMTV-luciferase reporter, dexamethasone, overnight; 370,000 compounds, 1% hits; in the data active means activation above about 7.8%;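 further: 0% = vehicle wells and 100% = reference activator wells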
DAX1 inh-2: inhibitors of DAX1 repression of SF-1 activated StAR promoter | inhibition, % at 6.8 µM | 370,000 compounds, 1.1% hits | HEK293T StAR-luciferase reporter, SF-1/DAX-1 repression relief;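 active means inhibition above the mean over all tested compounds plus 3 SD, cut at about 3.6% in these data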;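 further: 0% = DAX-1 cells with DMSO and 100% = cells lacking DAX-1 with DMSO; higher inhibition means more luminescence from relief of DAX-1 repression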
ssDAF-12 act: activates DAF-12 receptor from parasite S. stercoralis. HEK293 ssDAF-12/GRIP1 lit1-tk-luc reporter, luminescence; % of 3 µM dafachronic acid response. activation, % at 6.8 µM. 370,000 compounds, 1% hits. AID 652126;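 active means activation above the mean over all tested compounds plus 3 SD, cut at about 0.9% in these data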;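 further: 0% = DMSO-only wells and 100% = 3 µM delta7-dafachronic acid wells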
DAX1 conf: NR0B1 (human) inhibition, confirmation; inhibition, % at 6.8 µM; 2,400 compounds, 87% hits; AID 652134; shares compounds with DAX1 inh-2; HEK293T StAR-promoter luciferase reporter, SF-1/DAX-1 repression;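 active means inhibition above the average of every tested compound plus 3 SD, cut at about 3.8% in these data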;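 further: 0% = DAX-1 cells with DMSO and 100% = no DAX-1 control cells with DMSO; active compounds raise luminescence by relieving repression of the StAR reporter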
Target sequence (P51843 whole entry, looked up): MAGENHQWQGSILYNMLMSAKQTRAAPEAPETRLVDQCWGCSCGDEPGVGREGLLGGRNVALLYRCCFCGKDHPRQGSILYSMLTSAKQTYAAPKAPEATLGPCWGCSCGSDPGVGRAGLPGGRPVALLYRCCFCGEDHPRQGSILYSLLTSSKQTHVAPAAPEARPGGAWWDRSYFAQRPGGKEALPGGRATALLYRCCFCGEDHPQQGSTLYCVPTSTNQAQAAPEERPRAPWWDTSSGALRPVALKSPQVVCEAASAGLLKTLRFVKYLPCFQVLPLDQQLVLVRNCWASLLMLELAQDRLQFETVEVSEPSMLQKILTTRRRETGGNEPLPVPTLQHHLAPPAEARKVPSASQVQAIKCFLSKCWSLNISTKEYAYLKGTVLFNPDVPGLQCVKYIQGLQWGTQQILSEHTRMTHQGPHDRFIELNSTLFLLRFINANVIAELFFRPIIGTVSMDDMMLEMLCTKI
SF1 AF2mut Luc: nonselective inhibitor or artifact in SF-1 mutant DAX1 counter-screen | shares compounds with DAX1 inh-2 | inhibition, % at 6.8 µM | HEK293 StAR-luciferase, SF-1 AF2 mutant, luminescence | 2,400 compounds, 78% hits;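 active means inhibition above the mean of all tested compounds plus 3 SD, cut at about 3% in these data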;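 further: 0% = DAX-1 transfected cells with DMSO and 100% = cells without DAX-1 with DMSO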
SMARCA2 conf: SMARCA2 activation, confirmation screen; shares compounds with SMARCA2 act; MG213 cells, MMTV-luciferase with dexamethasone, luminescence, overnight; MG213 cells expressing E1A, Rb sequestered; DMSO wells 0%, reference activator 100%; activation, % at 9.1 µM; 3,500 compounds, 30% hits;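 active means activation above its plate's cutoff, the mean activation of tested wells plus 3 SD, cut at about 7.9% in these data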
VP16 Luc act: GAL4-VP16 reporter activation counter-screen | 3,500 compounds, 41% hits | shares compounds with SMARCA2 act | HEK293 GAL4-VP16 pG5luc reporter, luciferase luminescence; scaled: DMSO wells 0%, SAHA wells 100% | AID 686939 | activation, % at 9.1 µM;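 active means activation above the solvent-only control well mean plus 3 SD, averaged across control plates, cut at about 5.2% in these data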
LXRb hcDAF ctr: LXR-beta agonism as hcDAF-12 counter-screen; shares compounds with hcDAF-12 act; HEK293 Gal4-LXR tk-luc reporter, luminescence, 24 h; normalized: DMSO 0%, positive control 100%; activation, % at 6.8 µM; 3,400 tested, under 10 active; AID 743027;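 active means mean percent activation of the reporter above a cutoff set as the average over tested compounds plus their standard deviation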
hcDAF12 conf: hcDAF-12 agonism, confirmation assay. shares compounds with hcDAF-12 act. HEK293 hcDAF-12 lit1-tk-luc reporter, luminescence; % of Δ7-dafachronic acid response. activation, % at 6.8 µM. 3,400 compounds, 61% hits. AID 743032;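 active means mean activation across triplicate tests above the threshold derived from the earlier primary screen, cut at about 5.5% in these data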;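 further: 0% = DMSO only wells and 100% = 3 µM Δ7-dafachronic acid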
hgDAF12 ag: confirmation of H. glycines DAF-12 agonists | 3,300 compounds, 80% hits | HEK293 GAL4-hgDAF12 luciferase reporter, agonist mode; percent of butyrate response | shares compounds with hgDAF12 agonist | activation, % at 6.8 µM;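 active means mean activation over triplicate wells above the hit cutoff derived from the earlier primary screen, cut at about 11% in these data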;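 further: 0% = DMSO low control and 100% = 2 mM sodium butyrate high control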
LXRb DAF12 ctr: activates human LXR-beta, counter-screen for DAF-12 agonists | shares compounds with hgDAF12 agonist | HEK293 Gal4-LXR luciferase reporter, 24 h | activation, % at 6.8 µM | 3,300 tested, under 10 active;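 active means mean activation of the triplicate above a set limit carried over from the primary screen, none filed active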
Active calls of the source: *; x = no result shown; ! = not confirmed by another sample.

SMILES	hgDAF12 agonist	DAX1 inh-1	hcDAF-12 act	SMARCA2 act	DAX1 inh-2	ssDAF-12 act	DAX1 conf	SF1 AF2mut Luc	LXRb hcDAF ctr	hcDAF12 conf	hgDAF12 ag	LXRb DAF12 ctr	others
CC(/C=N/NC(=O)c1ccco1)=C\c1ccccc1	17.7*	0.8	5.5	9.4*	6.0*	-0.2	17.9*	9.0*	x	x	14.1*	0.9	SMARCA2 conf=11.1*;VP16 Luc act=6.1*
O=[N+]([O-])c1ccccc1N/N=C/c1ccccc1	6.2	0.6	2.2	1.9	0.4	-0.1	x	x	x	x	x	x
COc1cccc(C(=O)N[C@H](C(=O)N2CCC[C@H]2C(=O)NC2CCCC2)c2ccccc2)c1	-2.4	x	2.9	-1.7	-1.2	-0.6	x	x	x	x	x	x
C/C(N)=C(/C#N)C(=O)CSc1nnc(-c2ccc(OC(F)F)cc2)o1	19.7*	6.3*!	6.8*!	6.1	4.8*	0.2	10.6*	8.2*	0.9	7.3*	13.5*	0.8
O=C(c1cnn(-c2ccccc2)c1)c1ccccc1O	22.9*	0.4	7.9*	0.6	6.1*	0.7	13.2*	7.9*	1.4	7.1*	19.5*	0.9
CCC(=O)c1ccc(O)cc1	3.1	-0.1	-0.8	-0.6	0.6	-1.5	x	x	x	x	x	x
CC(=O)NC12CC3CC(C1)CC(C(=O)OCC(=O)c1cc(C)n(C)c1C)(C3)C2	16.4*	1.5	6.7*	2.4	9.8*	-0.2	11.4*	7.1*	1.4	6.2*	13.6*	0.7
O=C(Nc1ccc2c(c1)CCC2)Nc1ccccc1Cl	13.7*	0.6	3.2	5.2	8.8*	0.3	9.8*	7.8*	x	x	21.6*	1.1
O=C(NN=Cc1ccc(Cl)cc1Cl)c1ccccc1	17.5*	3.0	3.3	3.0	5.5*	0.7	10.6*	5.8*	x	x	15.8*	0.8
COC(=O)[C@@]12CCCCC=C1N(CCc1ccc(Cl)cc1)C(=O)[C@H]2CC(=O)NCc1cccc2ccccc12	-0.3	x	-0.1	-1.9	-0.2	-1.2	x	x	x	x	x	x
CCn1c(=O)cc(SCC(=O)NCc2ccc(C)cc2)c2ccccc21	-0.8	1.5	-2.1	-2.8	-0.2	-1.5	x	x	x	x	x	x
COc1ccc(C(=O)CSc2nnc(-c3cccnc3)n2-c2ccc(C)cc2)cc1	5.3	x	0.5	-2.5	-0.9	-1.6	x	x	x	x	x	x
COc1ccc(C2NC(=O)c3ccccc3N2)cc1COc1ccc(NC(C)=O)cc1 (configuration not stated)	0.4	x	-2.7	x	x	-1.6	x	x	x	x	x	x
Nc1cc(N)nc(SCc2cccnc2)n1	3.0	0.2	1.4	-2.2	0.6	-0.8	x	x	x	x	x	x
Cc1c(Cl)ccc2sc(NC(=O)c3ccco3)nc12	21.4*	3.2	10.4*	0.7	6.0*	1.2*	12.1*	8.7*	1.6	9.9*	21.5*	1.0
COc1ccc(N/C(=C\C(=O)c2ccccc2)c2ccccc2)cc1OC	5.2	x	-1.3	-0.8	1.8	-1.0	x	x	x	x	x	x
O=C(NC(=S)Nc1ccc2c(c1)OCCO2)c1ccccc1	14.4*	1.3	4.0	9.7*	4.7*	0.3	15.8*	8.7*	x	x	20.6*	0.9	SMARCA2 conf=5.5;VP16 Luc act=9.1*
CC(=O)Nc1ccc2nc(-c3ccccc3)cn2c1	20.9*	1.1	4.3	8.8*	6.0*	0.5	10.0*	6.6*	x	x	16.6*	0.8	SMARCA2 conf=9.4*;VP16 Luc act=7.6*
COc1ccc2c(=O)c(-c3ccccc3)coc2c1	20.8*	1.8	6.8*	3.7	6.2*	-0.3	12.5*	8.2*	1.4	4.9	16.9*	0.8
N#C/C(=N\Nc1ccccc1[N+](=O)[O-])C(=N)N1CCCCC1	13.6*	7.4*	7.9*	5.1	8.0*	1.0*	14.2*	8.1*	1.5	8.6*	17.7*	0.7
O=C(O)COc1ccc(/C=N/NC(=O)c2ccccc2Br)cc1	x	-0.2	x	x	x	x	x	x	x	x	x	x
C[C@@H]1CN([C@H](C)CO)C(=O)c2cc(NC(=O)Nc3ccccc3)ccc2O[C@@H](C)CCCCO[C@H]1CN(C)S(C)(=O)=O	-4.3	x	-1.3	6.1	0.3	-1.4	x	x	x	x	x	x
N=C1N(C(=O)OCc2ccccc2)/C(=C\C2=CCCCC2)C(Cc2ccccc2)N1Cc1ccccc1 (configuration not stated)	-0.5	x	-0.4	-3.4	-0.7	-1.0	x	x	x	x	x	x
O=c1c2ccccc2nnn1CSc1ccccc1F	13.9*	3.3	5.9*	11.2*	6.5*	0.9	11.0*	5.3*	x	x	15.1*	0.8	SMARCA2 conf=4.5;VP16 Luc act=13.5*
Cc1ccc2nc(-c3cccc(Br)c3)c(Cc3ccsc3)n2c1	14.7*	x	3.1	9.5*	4.5*	-0.5	2.9	1.0	x	x	4.8	0.3	SMARCA2 conf=9.7*;VP16 Luc act=8.9*
COc1ccc(-c2noc(C3CCCN(C(=O)N[C@@H]4C[C@H]4c4ccccc4)C3)n2)cc1 (some centres not stated)	8.0	x	2.1	-2.7	1.8	-0.8	x	x	x	x	x	x
CN(Cc1nc2ccccc2n1C)c1ccccc1	7.9	-0.8	5.4	4.0	-0.1	0.7	x	x	x	x	x	x
Cc1ccc(NC(=O)c2ccccc2)s1	19.5*	0.2	6.9*	-0.1	4.5*	0.2	14.9*	10.8*	1.4	8.3*	15.4*	1.0
CCOC(=O)c1cnc(SCc2ccccc2)nc1N	16.1*	2.6	3.8	7.6	5.4*	-0.6	10.4*	6.6*	x	x	16.0*	0.9
